The supplement of paper PMC10849652
About 7,900 targets were measured; listed, in parts, are those with a hit and a random draw of the rest. About 0.6% of all pairs of compound and target were hits. A number with no mark means an inactive call.

Columns and labels:
Experiment in all cases: log2 fold change, soluble protein after heating vs DMSO (PISA); higher = thermal stabilisation; K562 cells, 10 uM, 30 min; active = over 0.2 and 3.5 SD of the protein, either way, in both replicates (recomputed)
[1] = compound: C1=CC=C(C=C1)[C@H](COC2=CC3=C(C=C2)NC(=O)N3)NC(=O)C4=CC=CN(C4=O)CC5=CC(=C(C=C5)F)F
Method in brief: (§1)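 Soluble protein was quantified by TMTpro 16plex LC-MS/MS after channel sums were equalised. It was obtained as the supernatant after 21,000xg for 90 min from pooled aliquots of K562 cells (2×10^6 cells/mL, 10 μM compound, 30 min) heated for 3 min across 48°C-58°C and extracted in PBS with 0.5% NP-40 at 4°C. Thermal stability values are relative to control samples and come from duplicates. They are given as log2 fold changes.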

[2] = compound: CC1=C(SC2=C1C(=N[C@H](C3=NN=C(N32)C)CC(=O)N)C4=CC=C(C=C4)Cl)C
Method in brief: as §1

[3] = compound: CC1=C2C(=CC=C1)N=C(N(C2=O)C3=CC=CC=C3C)CN4C=NC5=C(N=CN=C54)N
Method in brief: as §1

[4] = compound: Cc1sc2c(c1C)C(c1ccc(Cl)cc1)=N[C@@H](CC(=O)OC(C)(C)C)c1nnc(C)n1-2
Method in brief: as §1

[5] = compound: c1ccc([C@@H]2C[C@H]2NC2CCNCC2)cc1
Method in brief: as §1

SLC38A9 (UniProt Q8NBW4)
log2 fold change [1]: 0.053 | log2 fold change [2]: -0.019 | log2 fold change [3]: 0.065 | log2 fold change [4]: -0.014 | log2 fold change [5]: 0.042

STAM2 (UniProt O75886)
log2 fold change [1]: -0.015 | log2 fold change [2]: 0.005 | log2 fold change [3]: 0.014 | log2 fold change [4]: 0.016 | log2 fold change [5]: -0.001

SMCHD1 (UniProt A6NHR9)
log2 fold change [1]: 0.129 | log2 fold change [2]: 0.141 | log2 fold change [3]: 0.063 | log2 fold change [4]: 0.01 | log2 fold change [5]: 0.036

TIMM21 (UniProt Q9BVV7)
UniProt Q9BVV7, sequence (Q9BVV7 whole entry, looked up): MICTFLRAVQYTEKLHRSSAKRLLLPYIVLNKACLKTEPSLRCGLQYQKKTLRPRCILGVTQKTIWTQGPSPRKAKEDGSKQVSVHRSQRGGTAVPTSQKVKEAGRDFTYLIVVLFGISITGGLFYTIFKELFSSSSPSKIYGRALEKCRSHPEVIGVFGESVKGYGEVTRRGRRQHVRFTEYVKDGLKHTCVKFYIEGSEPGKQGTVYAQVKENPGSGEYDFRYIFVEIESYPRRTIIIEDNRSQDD
log2 fold change [1]: -0.02 | log2 fold change [2]: 0.052 | log2 fold change [3]: 0.024 | log2 fold change [4]: 0.004 | log2 fold change [5]: -0.048

THYN1 (UniProt Q9P016)
UniProt Q9P016, sequence (Q9P016 whole entry, looked up): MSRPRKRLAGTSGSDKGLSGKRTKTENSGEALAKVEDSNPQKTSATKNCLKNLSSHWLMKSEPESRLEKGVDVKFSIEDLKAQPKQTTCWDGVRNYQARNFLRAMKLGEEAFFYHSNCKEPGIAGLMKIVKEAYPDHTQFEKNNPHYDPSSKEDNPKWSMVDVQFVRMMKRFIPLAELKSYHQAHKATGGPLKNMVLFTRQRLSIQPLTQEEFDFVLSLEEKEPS
log2 fold change [1]: -0.024 | log2 fold change [2]: 0.044 | log2 fold change [3]: 0.043 | log2 fold change [4]: 0.01 | log2 fold change [5]: -0.067

SNX11 (UniProt Q9Y5W9)
log2 fold change [1]: 0.004 | log2 fold change [2]: 0.063 | log2 fold change [3]: 0.108 | log2 fold change [4]: 0.057 | log2 fold change [5]: -0.027

TLK1 (UniProt Q9UKI8)
log2 fold change [1]: 0.007 | log2 fold change [2]: 0.036 | log2 fold change [3]: 0.036 | log2 fold change [4]: -0.036 | log2 fold change [5]: 0.018

TGFBI (UniProt Q15582)
UniProt Q15582, sequence (Q15582 whole entry, looked up): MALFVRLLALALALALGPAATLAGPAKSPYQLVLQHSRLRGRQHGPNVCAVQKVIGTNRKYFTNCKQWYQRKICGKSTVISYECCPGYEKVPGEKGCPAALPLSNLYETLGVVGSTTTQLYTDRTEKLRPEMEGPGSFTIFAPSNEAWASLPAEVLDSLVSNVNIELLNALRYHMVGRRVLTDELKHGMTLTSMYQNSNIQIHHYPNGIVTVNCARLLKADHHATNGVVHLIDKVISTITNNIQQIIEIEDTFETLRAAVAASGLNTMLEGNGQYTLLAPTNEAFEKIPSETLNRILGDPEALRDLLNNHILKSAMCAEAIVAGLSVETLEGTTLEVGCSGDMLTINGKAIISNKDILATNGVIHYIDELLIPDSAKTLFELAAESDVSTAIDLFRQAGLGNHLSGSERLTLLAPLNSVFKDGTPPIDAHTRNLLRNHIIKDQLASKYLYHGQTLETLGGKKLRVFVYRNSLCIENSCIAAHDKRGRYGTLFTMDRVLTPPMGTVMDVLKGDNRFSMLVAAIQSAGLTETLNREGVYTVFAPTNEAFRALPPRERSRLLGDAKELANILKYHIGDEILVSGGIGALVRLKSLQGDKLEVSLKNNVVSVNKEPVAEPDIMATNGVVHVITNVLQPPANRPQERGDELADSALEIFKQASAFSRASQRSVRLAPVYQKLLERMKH
log2 fold change [1]: -0.115 | log2 fold change [2]: -0.024 | log2 fold change [3]: 0.019 | log2 fold change [4]: -0.048 | log2 fold change [5]: -0.08

STK17B (UniProt O94768)
log2 fold change [1]: 0.043

SNX5 (UniProt Q9Y5X3)
log2 fold change [1]: -0.016 | log2 fold change [2]: 0.045 | log2 fold change [3]: 0.014 | log2 fold change [4]: 0.04 | log2 fold change [5]: -0.071

SUPT5H (UniProt O00267)
log2 fold change [1]: -0.05 | log2 fold change [2]: 0.109 | log2 fold change [3]: 0.106 | log2 fold change [4]: 0.001 | log2 fold change [5]: -0.051

SRSF7 (UniProt Q16629)
log2 fold change [1]: 0.136 | log2 fold change [2]: -0.171 | log2 fold change [3]: -0.093 | log2 fold change [4]: 0.209 | log2 fold change [5]: 0.055

TENT5C (UniProt Q5VWP2)
UniProt Q5VWP2, sequence (Q5VWP2 whole entry, looked up): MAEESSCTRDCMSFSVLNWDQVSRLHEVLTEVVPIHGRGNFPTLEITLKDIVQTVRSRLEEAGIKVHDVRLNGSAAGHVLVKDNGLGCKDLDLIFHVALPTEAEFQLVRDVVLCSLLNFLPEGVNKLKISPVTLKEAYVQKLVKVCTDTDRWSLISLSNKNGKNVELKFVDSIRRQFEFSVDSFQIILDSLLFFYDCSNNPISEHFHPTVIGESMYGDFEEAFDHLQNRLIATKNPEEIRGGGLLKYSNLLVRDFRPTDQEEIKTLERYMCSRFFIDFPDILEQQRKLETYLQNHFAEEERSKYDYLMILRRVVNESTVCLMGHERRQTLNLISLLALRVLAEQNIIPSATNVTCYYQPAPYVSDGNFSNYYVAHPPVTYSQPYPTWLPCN
log2 fold change [1]: 0.017 | log2 fold change [2]: 0.25 | log2 fold change [3]: 0.122 | log2 fold change [4]: 0.116 | log2 fold change [5]: -0.35

SURF2 (UniProt Q15527)
log2 fold change [1]: 0.056 | log2 fold change [2]: -0.018 | log2 fold change [3]: 0.033 | log2 fold change [4]: -0.047 | log2 fold change [5]: -0.044

TM9SF2 (UniProt Q99805)
log2 fold change [1]: 0.018 | log2 fold change [2]: 0.035 | log2 fold change [3]: 0.054 | log2 fold change [4]: -0.044 | log2 fold change [5]: -0.028

SRSF11 (UniProt Q05519)
log2 fold change [1]: 0.008 | log2 fold change [2]: 0.037 | log2 fold change [3]: 0.044 | log2 fold change [4]: -0.082 | log2 fold change [5]: -0.028

TANK (UniProt Q92844)
UniProt Q92844, sequence (Q92844 whole entry, looked up): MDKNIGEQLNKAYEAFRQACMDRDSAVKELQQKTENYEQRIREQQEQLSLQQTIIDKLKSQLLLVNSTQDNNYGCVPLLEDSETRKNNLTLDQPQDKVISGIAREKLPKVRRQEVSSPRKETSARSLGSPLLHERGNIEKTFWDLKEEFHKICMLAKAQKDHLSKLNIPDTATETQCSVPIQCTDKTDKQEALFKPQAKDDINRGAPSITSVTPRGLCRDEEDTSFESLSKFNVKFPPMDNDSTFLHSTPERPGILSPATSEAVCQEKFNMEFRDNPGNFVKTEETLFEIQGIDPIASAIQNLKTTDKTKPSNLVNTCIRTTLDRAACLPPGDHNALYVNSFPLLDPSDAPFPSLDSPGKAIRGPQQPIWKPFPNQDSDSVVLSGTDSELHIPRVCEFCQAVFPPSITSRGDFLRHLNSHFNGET
log2 fold change [1]: -0.001 | log2 fold change [2]: -0.093 | log2 fold change [3]: -0.019 | log2 fold change [4]: 0.02 | log2 fold change [5]: 0.026

TIMM10 (UniProt P62072)
UniProt P62072, sequence (P62072 whole entry, looked up): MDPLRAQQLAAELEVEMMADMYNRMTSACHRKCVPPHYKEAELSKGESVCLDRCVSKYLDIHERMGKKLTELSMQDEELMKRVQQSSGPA
log2 fold change [1]: -0.013 | log2 fold change [2]: -0.043 | log2 fold change [3]: 0.042 | log2 fold change [4]: -0.033 | log2 fold change [5]: 0.022

TELO2 (UniProt Q9Y4R8)
UniProt Q9Y4R8, sequence (Q9Y4R8 whole entry, looked up): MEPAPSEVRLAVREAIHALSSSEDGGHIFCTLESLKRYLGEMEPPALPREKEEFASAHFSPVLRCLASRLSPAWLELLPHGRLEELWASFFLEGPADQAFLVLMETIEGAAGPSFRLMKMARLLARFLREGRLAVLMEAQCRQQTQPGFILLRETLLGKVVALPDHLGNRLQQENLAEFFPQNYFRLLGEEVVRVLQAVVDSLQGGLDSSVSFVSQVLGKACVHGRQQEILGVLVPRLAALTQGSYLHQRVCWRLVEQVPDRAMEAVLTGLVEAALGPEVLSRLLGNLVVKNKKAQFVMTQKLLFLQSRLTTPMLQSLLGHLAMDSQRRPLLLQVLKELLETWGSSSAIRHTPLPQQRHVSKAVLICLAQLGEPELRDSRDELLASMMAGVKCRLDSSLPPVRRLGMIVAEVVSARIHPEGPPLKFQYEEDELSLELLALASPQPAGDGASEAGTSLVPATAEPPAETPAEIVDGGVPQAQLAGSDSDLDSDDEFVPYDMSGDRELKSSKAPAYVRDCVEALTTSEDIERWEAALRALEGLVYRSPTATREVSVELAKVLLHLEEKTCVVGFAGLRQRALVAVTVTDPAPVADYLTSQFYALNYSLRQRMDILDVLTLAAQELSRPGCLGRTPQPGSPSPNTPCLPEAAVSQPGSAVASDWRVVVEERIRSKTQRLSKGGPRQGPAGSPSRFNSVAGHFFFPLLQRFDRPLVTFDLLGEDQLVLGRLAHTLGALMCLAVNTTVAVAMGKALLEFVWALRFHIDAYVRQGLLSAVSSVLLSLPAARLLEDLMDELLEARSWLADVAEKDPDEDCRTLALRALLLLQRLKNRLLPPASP
log2 fold change [1]: -0.031 | log2 fold change [2]: -0.05 | log2 fold change [3]: 0.037 | log2 fold change [4]: 0.039 | log2 fold change [5]: 0.005

SREBF1 isoform 4 (UniProt P36956)
log2 fold change [1]: 0.026

TIMM13 (UniProt Q9Y5L4)
UniProt Q9Y5L4, sequence (Q9Y5L4 whole entry, looked up): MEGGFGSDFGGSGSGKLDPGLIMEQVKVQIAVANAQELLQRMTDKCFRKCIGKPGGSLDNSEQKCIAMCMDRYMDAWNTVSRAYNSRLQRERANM
log2 fold change [1]: -0.049 | log2 fold change [2]: 0.049 | log2 fold change [3]: 0.012 | log2 fold change [4]: -0.035 | log2 fold change [5]: 0.013

STAT3 (UniProt P40763)
UniProt P40763, sequence (P40763 whole entry, looked up): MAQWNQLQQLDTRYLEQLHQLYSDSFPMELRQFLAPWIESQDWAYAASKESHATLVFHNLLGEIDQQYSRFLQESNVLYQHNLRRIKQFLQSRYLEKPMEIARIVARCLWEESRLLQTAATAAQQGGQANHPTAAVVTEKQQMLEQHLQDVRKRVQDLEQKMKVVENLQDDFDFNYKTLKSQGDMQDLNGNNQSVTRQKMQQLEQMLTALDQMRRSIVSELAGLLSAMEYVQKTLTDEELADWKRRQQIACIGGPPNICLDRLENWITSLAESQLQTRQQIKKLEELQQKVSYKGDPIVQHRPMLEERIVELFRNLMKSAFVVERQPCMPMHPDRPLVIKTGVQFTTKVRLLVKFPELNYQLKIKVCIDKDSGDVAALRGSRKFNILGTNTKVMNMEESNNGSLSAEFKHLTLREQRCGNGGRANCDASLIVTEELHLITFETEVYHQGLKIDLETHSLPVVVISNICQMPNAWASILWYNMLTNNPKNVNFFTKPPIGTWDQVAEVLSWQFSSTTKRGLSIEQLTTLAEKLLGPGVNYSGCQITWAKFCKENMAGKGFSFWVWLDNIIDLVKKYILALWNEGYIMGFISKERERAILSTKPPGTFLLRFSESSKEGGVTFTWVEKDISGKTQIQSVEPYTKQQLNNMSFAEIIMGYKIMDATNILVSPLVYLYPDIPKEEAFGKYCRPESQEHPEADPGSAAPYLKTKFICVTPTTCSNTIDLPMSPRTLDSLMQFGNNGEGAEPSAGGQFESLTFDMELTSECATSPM
log2 fold change [1]: -0.033 | log2 fold change [2]: 0.034 | log2 fold change [3]: 0.1 | log2 fold change [4]: 0.024 | log2 fold change [5]: -0.006

STK38L (UniProt Q9Y2H1)
UniProt Q9Y2H1, sequence (Q9Y2H1 whole entry, looked up): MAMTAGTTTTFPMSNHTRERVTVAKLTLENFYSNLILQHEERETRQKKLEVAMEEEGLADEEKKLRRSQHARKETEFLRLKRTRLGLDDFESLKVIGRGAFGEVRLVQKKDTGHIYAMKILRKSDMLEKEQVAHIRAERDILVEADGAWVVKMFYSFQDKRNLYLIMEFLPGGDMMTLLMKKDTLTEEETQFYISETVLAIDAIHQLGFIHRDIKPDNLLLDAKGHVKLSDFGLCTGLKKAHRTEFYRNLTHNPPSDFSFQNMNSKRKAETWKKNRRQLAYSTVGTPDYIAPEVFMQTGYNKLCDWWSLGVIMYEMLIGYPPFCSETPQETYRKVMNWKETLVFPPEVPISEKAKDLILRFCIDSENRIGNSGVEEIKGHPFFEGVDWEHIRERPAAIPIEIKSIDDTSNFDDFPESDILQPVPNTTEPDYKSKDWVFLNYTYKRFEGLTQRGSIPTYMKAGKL
log2 fold change [1]: -0.009 | log2 fold change [2]: 0.472 (active) | log2 fold change [3]: 0.162 | log2 fold change [4]: 0.07 | log2 fold change [5]: 0.224

TERF2IP (UniProt Q9NYB0)
UniProt Q9NYB0, sequence (Q9NYB0 whole entry, looked up): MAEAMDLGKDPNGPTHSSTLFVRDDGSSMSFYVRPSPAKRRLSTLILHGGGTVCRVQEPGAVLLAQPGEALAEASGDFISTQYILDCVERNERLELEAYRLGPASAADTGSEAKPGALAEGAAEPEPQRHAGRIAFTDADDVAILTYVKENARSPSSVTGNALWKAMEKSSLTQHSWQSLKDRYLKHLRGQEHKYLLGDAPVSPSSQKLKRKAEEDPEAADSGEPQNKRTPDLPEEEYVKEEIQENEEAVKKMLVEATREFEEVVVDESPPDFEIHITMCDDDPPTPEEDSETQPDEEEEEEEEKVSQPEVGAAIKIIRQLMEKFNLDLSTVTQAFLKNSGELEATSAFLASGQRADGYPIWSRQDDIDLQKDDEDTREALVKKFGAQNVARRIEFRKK
log2 fold change [1]: 0.003 | log2 fold change [2]: 0.01 | log2 fold change [3]: 0.004 | log2 fold change [4]: -0.01 | log2 fold change [5]: 0.066

STK38 (UniProt Q15208)
log2 fold change [1]: -0.08 | log2 fold change [2]: 0.045 | log2 fold change [3]: 0.055 | log2 fold change [4]: 0.028 | log2 fold change [5]: -0.034

SRSF2 (UniProt Q01130)
UniProt Q01130, sequence (Q01130 whole entry, looked up): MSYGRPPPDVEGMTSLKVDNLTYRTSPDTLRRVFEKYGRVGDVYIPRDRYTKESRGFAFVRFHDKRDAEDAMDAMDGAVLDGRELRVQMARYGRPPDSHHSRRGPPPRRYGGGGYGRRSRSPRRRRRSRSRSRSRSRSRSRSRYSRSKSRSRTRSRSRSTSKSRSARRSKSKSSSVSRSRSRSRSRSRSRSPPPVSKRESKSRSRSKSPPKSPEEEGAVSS
log2 fold change [1]: 0.008 | log2 fold change [2]: -0.047 | log2 fold change [3]: -0.052 | log2 fold change [4]: 0.061 | log2 fold change [5]: 0.143
